Laboratory results from PubChem BioAssay (NCATS).
Results filed as inconclusive are left out. The source made the active and inactive calls. Calls come from the whole dose curve; as a rule, active = well fitted curve in the direction sought with a large enough effect; inconclusive = small, poorly fitted or top-dose-only effect, or another doubt; inactive = no such curve, though single readings can be large; an effect the other way counts as inactive or inconclusive.

Key:
[1] = Quantitative High-Throughput drug screen in 47 multiple myeloma cell lines against the NCATS MIPE library collection: NCIH929_DSMZ cell viability assay (AID 1918978); note: nearly all actives have a fitted effect of over 35% in size; note: potency is the fitted concentration of half-maximal effect
Procedure, shortened: (§1)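 500 cells/well; MIPE 4.0 drugs pin-transferred; 48 h, 37C, 5% CO2. CellTiter-Glo, 5 min RT, luminescence. Controls: DMSO 100%, media 0%.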

[2] = Quantitative High-Throughput drug screen in 47 multiple myeloma cell lines against the NCATS MIPE library collection: OCIMY1_PLB cell viability assay (AID 1918979); note: nearly all actives have a fitted effect of over 35% in size; note: potency is the fitted concentration of half-maximal effect;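 for viability: 100% = DMSO-only wells and 0% = cell-free media-only wells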
Procedure, shortened: as §1

[3] = Quantitative High-Throughput drug screen in 47 multiple myeloma cell lines against the NCATS MIPE library collection: MM1S_ATCC cell viability assay (AID 1918980); note: nearly all actives have a fitted effect of over 45% in size; note: potency is the fitted concentration of half-maximal effect
Procedure, shortened: as §1

[4] = Quantitative High-Throughput drug screen in 47 multiple myeloma cell lines against the NCATS MIPE library collection: MM1R_ATCC cell viability assay (AID 1918981); note: nearly all actives have a fitted effect of over 35% in size; note: potency is the fitted concentration of half-maximal effect
Procedure, shortened: as §1

[5] = Quantitative High-Throughput drug screen in 47 multiple myeloma cell lines against the NCATS MIPE library collection: KMS28PE_JCRB cell viability assay (AID 1918983); note: nearly all actives have a fitted effect of over 35% in size; note: potency is the fitted concentration of half-maximal effect
Procedure, shortened: as §1

[6] = Quantitative High-Throughput drug screen in 47 multiple myeloma cell lines against the NCATS MIPE library collection: L363_DSMZ cell viability assay (AID 1918984); note: nearly all actives have a fitted effect of over 40% in size; note: potency is the fitted concentration of half-maximal effect
Procedure, shortened: as §1

[7] = Quantitative High-Throughput drug screen in 47 multiple myeloma cell lines against the NCATS MIPE library collection: KMS34_JCRB cell viability assay (AID 1918985); note: nearly all actives have a fitted effect of over 40% in size
Procedure, shortened: as §1

[8] = Quantitative High-Throughput drug screen in 47 multiple myeloma cell lines against the NCATS MIPE library collection: OPM1_PLB cell viability assay (AID 1918989); note: nearly all actives have a fitted effect of over 40% in size; note: potency is the fitted concentration of half-maximal effect
Procedure, shortened: as §1

[9] = Quantitative High-Throughput drug screen in 47 multiple myeloma cell lines against the NCATS MIPE library collection: SKMM1_PLB cell viability assay (AID 1919863); conditions: SKMM1 myeloma viability, CellTiter-Glo ATP, 48 h; viability: hits give low values; note: nearly all actives have a fitted effect of over 35% in size; note: potency is the fitted concentration of half-maximal effect
Procedure, shortened: as §1

[10] = Quantitative High-Throughput drug screen in 47 multiple myeloma cell lines against the NCATS MIPE library collection: U266_ATCC cell viability assay (AID 1919864); note: nearly all actives have a fitted effect of over 35% in size; note: potency is the fitted concentration of half-maximal effect;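 for viability (% of DMSO control): 0% = media-only wells without cells and 100% = DMSO-only wells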
Procedure, shortened: as §1

[11] = Quantitative High-Throughput drug screen in 47 multiple myeloma cell lines against the NCATS MIPE library collection: XG6_PLB cell viability assay (AID 1919865); note: nearly all actives have a fitted effect of over 40% in size; note: potency is the fitted concentration of half-maximal effect
Procedure, shortened: as §1

[12] = Quantitative High-Throughput drug screen in 47 multiple myeloma cell lines against the NCATS MIPE library collection: VP6_DJ cell viability assay (AID 1919867); note: nearly all actives have a fitted effect of over 40% in size; note: potency is the fitted concentration of half-maximal effect;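 for viability (% of DMSO): 100% = DMSO-only wells and 0% = wells with media alone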
Procedure, shortened: as §1

[13] = Quantitative High-Throughput drug screen in 47 multiple myeloma cell lines against the NCATS MIPE library collection: PE2_PLB cell viability assay (AID 1919869); note: nearly all actives have a fitted effect of over 35% in size; note: potency is the fitted concentration of half-maximal effect
Procedure, shortened: as §1

[14] = Quantitative High-Throughput drug screen in 47 multiple myeloma cell lines against the NCATS MIPE library collection: RPMI8226_ATCC cell viability assay (AID 1919871); note: nearly all actives have a fitted effect of over 30% in size
Procedure, shortened: as §1

[15] = Quantitative High-Throughput drug screen in 47 multiple myeloma cell lines against the NCATS MIPE library collection: LP1_DSMZ cell viability assay (AID 1918982); note: nearly all actives have a fitted effect of over 35% in size; note: potency is the fitted concentration of half-maximal effect
Procedure, shortened: as §1

[16] = Quantitative High-Throughput drug screen in 47 multiple myeloma cell lines against the NCATS MIPE library collection: OCIMY7_PLB cell viability assay (AID 1918987); conditions: OCI-MY7 myeloma viability, CellTiter-Glo ATP, 48 h; viability (% of DMSO): at 45.8 µM (top of the series); note: potency is the fitted concentration of half-maximal effect; nearly all actives have a fitted effect of over 65% in size
Procedure, shortened: as §1

[17] = Quantitative High-Throughput drug screen in 47 multiple myeloma cell lines against the NCATS MIPE library collection: OCIMY5_PLB cell viability assay (AID 1918988); note: potency is the fitted concentration of half-maximal effect; nearly all actives have a fitted effect of over 65% in size
Procedure, shortened: as §1

[18] = Quantitative High-Throughput drug screen in 47 multiple myeloma cell lines against the NCATS MIPE library collection: XG1_PLB cell viability assay (AID 1919866)
Procedure, shortened: as §1

[19] = Quantitative High-Throughput drug screen in 47 multiple myeloma cell lines against the NCATS MIPE library collection: PCM6_Riken cell viability assay (AID 1919870); note: potency is the fitted concentration of half-maximal effect; nearly all actives have a fitted effect of over 30% in size
Procedure, shortened: as §1

[20] = Quantitative High-Throughput drug screen in 47 multiple myeloma cell lines against the NCATS MIPE library collection: UTMC2_PLB cell viability assay (AID 1919868); conditions: CellTiter-Glo ATP luminescence, 48 h; viability (% of DMSO control): at 45.8 µM (top of the series); note: potency is the fitted concentration of half-maximal effect; nearly all actives have a fitted effect of over 55% in size
Procedure, shortened: as §1

CC(C)(C)OC(=O)N[C@H]1CCCCCC=C[C@@H]2C[C@@]2(C(=O)NS(=O)(=O)C2CC2)NC(=O)[C@@H]2C[C@@H](OC(=O)N3Cc4cccc(F)c4C3)CN2C1=O
inactive: Potency [1] | Potency [2] | Potency [3] | Potency [4] | Potency [5] | Potency [6] | Potency [7] | Potency [8] | viability [9] 123% | Potency [10] | Potency [11] | Potency [12] | Potency [13] | Potency [14]

CN(C)Cc1ccc(-c2nc3cccc4c3n2CCNC4=O)cc1
inactive: Potency [2]
active: Potency [1] 18.7 µM | Potency [3] 18.7 µM | Potency [4] 20.9 µM | Potency [15] 23.5 µM | Potency [6] 18.7 µM | Potency [16] 8.33 µM | Potency [17] 20.9 µM | Potency [11] 16.6 µM | Potency [18] 20.9 µM | Potency [12] 14.8 µM | Potency [13] 20.9 µM | Potency [19] 14.8 µM

COC[C@@H](c1ccc(C(F)(F)F)cc1)N1CCN(C2(C)CCN(C(=O)c3c(C)ncnc3C)CC2)C[C@H]1C
inactive: Potency [2] | Potency [4] | Potency [15] | Potency [5] | Potency [8] | viability [9] 118% | Potency [14]
active: Potency [1] 9.35 µM | Potency [3] 2.35 µM | Potency [10] 6.62 µM | Potency [11] 16.6 µM | Potency [12] 23.5 µM | Potency [19] 20.9 µM

CNC1CCC(N(Cc2cccc(-c3ccncc3)c2)C(=O)c2sc3c(F)ccc(F)c3c2Cl)CC1 (configuration not stated)
active: Potency [1] 4.69 µM | Potency [2] 23.5 µM | Potency [3] 14.8 µM | Potency [4] 18.7 µM | Potency [5] 16.6 µM | Potency [6] 11.8 µM | Potency [16] 0.0662 µM | Potency [17] 18.7 µM | Potency [8] 13.2 µM | Potency [9] 18.7 µM | Potency [10] 18.7 µM | Potency [11] 14.8 µM | Potency [18] 18.7 µM | Potency [20] 20.9 µM | Potency [13] 10.5 µM | Potency [19] 14.8 µM

COc1cc2ncnc(-n3nc(-c4ccccn4)nc3N)c2cc1OC
active: Potency [1] 4.18 µM | Potency [3] 20.9 µM | Potency [4] 18.7 µM | Potency [5] 11.8 µM | Potency [6] 0.662 µM | Potency [16] 1.66 µM | Potency [17] 5.26 µM | Potency [8] 11.8 µM | Potency [9] 0.662 µM | Potency [11] 1.05 µM | Potency [18] 5.9 µM | Potency [20] 3.32 µM | Potency [13] 3.72 µM | Potency [19] 4.69 µM
inactive: Potency [2] | Potency [15]
